# Out of some 200,000 compounds screened, about 5,100 (2.5%) were called active. This is one part of a sample in which actives are shown more often than they occur. A number with no mark means an inactive call.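 How the source made its calls: active means activation above the screen-wide mean activation plus 3 SD (cut at about 130% in these data); inactive means the rest.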
# Experiment: STAT1 signaling activators, primary screen, cell-based, HTS, luciferase reporter (AID 932);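 further: raw ratio to IFN-gamma control signal so 100% means no change and 0% no light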
# Details: NIH 3T3 STAT1-luciferase reporter, IFN-gamma, luminescence; at 5.5 µM; stronger effect = higher value; 100% = IFN-gamma alone, no compound
row,Compound,activation (% of control)
1,CC(C)(C)c1ccc(OC(=O)N2CCCCC2)cc1,146% (active)
2,CN1CCN(C(=O)COc2ccc(C(C)(C)C)cc2Br)CC1,97%
3,O=C(Nc1cccc(OC(=O)N2CCCCC2)c1)N1CCOCC1,101%
4,Cc1ccccc1N1C(=O)NC(=O)/C(=C\c2cc(C)n(C)c2C)C1=O,92.7%
5,CCOC(=O)C1CN(C)CCC1=O (stereo not given),96.3%

# From PubChem BioAssay AID932 (The Scripps Research Institute Molecular Screening Center, 2007)
